According to PubChem BioAssay (EPA / NIEHS):
Inconclusive results are not listed. Activity calls are given as the source filed them. The calls were made as follows, unless noted: active = hit-call score of the fitted dose curve at least 0.9, where 1 is the maximum; inactive = score below 0.9.

Key:
[1] = biological target: Bile acid receptor (Homo sapiens) (UniProt Q96RI1); assay: OT_FXR_FXRSRC1_0480: Odyssey Thera (OT) 8-hour HEK293T Protein-Complementation Assay for Farnesoid X receptor/SRC-1 Co-activator (AID 2283383; active = hit-call score of the fitted dose curve at least 0.9, where 1 is the maximum)
Chain of Bile acid receptor (Homo sapiens) (Q96RI1 whole entry, looked up, the tested form may be a part): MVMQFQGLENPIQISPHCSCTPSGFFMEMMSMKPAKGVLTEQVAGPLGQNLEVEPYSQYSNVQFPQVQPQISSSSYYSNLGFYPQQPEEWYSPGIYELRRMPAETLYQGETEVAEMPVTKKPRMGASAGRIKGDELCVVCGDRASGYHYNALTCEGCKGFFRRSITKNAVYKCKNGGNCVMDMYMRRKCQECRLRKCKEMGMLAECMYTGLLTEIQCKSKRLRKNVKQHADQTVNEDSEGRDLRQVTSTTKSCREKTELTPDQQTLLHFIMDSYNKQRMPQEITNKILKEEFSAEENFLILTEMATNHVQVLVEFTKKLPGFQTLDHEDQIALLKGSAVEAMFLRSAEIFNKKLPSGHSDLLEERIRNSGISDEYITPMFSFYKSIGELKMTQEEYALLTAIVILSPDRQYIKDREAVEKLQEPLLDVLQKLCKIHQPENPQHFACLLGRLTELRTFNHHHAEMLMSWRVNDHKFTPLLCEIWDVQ
Outline: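 HEK293T protein-fragment complementation assay: FXR and SRC-1 coactivator are fused to reporter fragments, and their interaction restores a fluorescent reporter. Readout was taken 8 h after dosing, with gain of signal fit relative to DMSO.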

[2] = BSK_BT_Bcell_Proliferation: Viability Assessment in the BioMAP Diversity Plus: BT Assay for B cell Proliferation (AID 2284227); settings: primary human B cells with PBMC
Outline: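 Human B cell/PBMC co-culture; test chemical added; 72 h; TCA fix (10%), 0.1% SRB stain, A560 for total protein as a proliferation read-out; positive-direction fit vs DMSO baseline.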

[3] = read-out: Interleukin 6 (IL6), IL6 (gene 3569); assay: BSK_BT_xIL6: BioMAP Diversity Plus: BT Assay for Interleukin 6 (IL6) Biomarker Activity (AID 2284228); settings: primary human B cells with PBMC
Outline: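 Human B cell/PBMC co-culture; secreted IL-6 quantified by Luminex xMAP 24 h after chemical dosing, fitted relative to DMSO. Parallel PBMC viability by Alamar Blue after 1 h pretreatment, 20 ng/mL SEB and TSST-1, 90 h incubation.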

[4] = read-out: Interleukin 17A (IL17A), IL17A (gene 3605); assay: BSK_BT_xIL17A: BioMAP Diversity Plus: BT Assay for Interleukin 17A (IL17A) Biomarker Activity (AID 2284229); settings: primary human B cells with PBMC
Outline: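 Co-culture of human B cells and PBMC, dosed for 24 h in 96-well format. Secreted IL-17A measured with Luminex xMAP; gain-direction fitting against DMSO as baseline.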

[5] = read-out: Tumor necrosis factor (Homo sapiens) (UniProt P01375); assay: BSK_BT_xTNFa: BioMAP Diversity Plus: BT Assay for Tumor necrosis factor alpha (TNF-alpha) Biomarker Activity (AID 2284230); settings: primary human B cells with PBMC
Outline: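 Read-out: Luminex xMAP quantitation of secreted TNF-alpha from a B cell/PBMC co-culture 24 h after compound addition. Signal analysed relative to DMSO vehicle, positive fitting direction.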

[6] = read-out: Vascular cell adhesion molecule 1 (VCAM1), VCAM1 (gene 7412); assay: BSK_MyoF_VCAM1: BioMAP Diversity Plus: MyoF Assay for Vascular cell adhesion molecule 1 (VCAM1) Biomarker Activity (AID 2284231); settings: primary human lung fibroblasts
Outline: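 Primary human lung fibroblasts (BioMAP MyoF system) dosed with chemical, VCAM-1 measured by ELISA 24 hours later. Fitted in the positive direction against DMSO; parallel SRB staining assessed cytotoxicity.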

[7] = read-out: Collagen I, COL1A1 (gene 1277); assay: BSK_MyoF_CollagenI: BioMAP Diversity Plus: MyoF Assay for Collagen I Biomarker Activity (AID 2284238); settings: primary human lung fibroblasts
Outline: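 Primary human lung fibroblasts (MyoF system) treated 24 h; Collagen I quantified by ELISA and fitted in positive direction against DMSO. Parallel SRB total-protein staining assessed overt cytotoxicity.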

[8] = read-out: Collagen III, COL3A1 (gene 1281); assay: BSK_MyoF_CollagenIII: BioMAP Diversity Plus: MyoF Assay for Collagen III Biomarker Activity (AID 2284239); settings: primary human lung fibroblasts
Outline: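 Primary human lung fibroblasts (BioMAP MyoF system) exposed 24 h. Collagen III measured by ELISA; positive-direction fit relative to DMSO.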

[9] = read-out: Actin alpha 1 (ACTA1), ACTA1 (gene 58); assay: BSK_MyoF_ACTA1: BioMAP Diversity Plus: MyoF Assay for Actin alpha 1 (ACTA1) Biomarker Activity (AID 2284244); settings: primary human lung fibroblasts
Outline: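 Human lung fibroblast (MyoF system) cultures dosed with test chemical; alpha-SMA measured by ELISA 24 h after dosing, normalized to DMSO control. Cytotoxicity tracked in parallel cultures by SRB total-protein staining.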

[10] = read-out: Interleukin 2 (IL2), IL2 (gene 3558); assay: BSK_BT_xIL2: BioMAP Diversity Plus: BT Assay for Interleukin 2 (IL2) Biomarker Activity (AID 2284245); settings: primary human B cells with PBMC
Outline: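 Human B cell plus PBMC co-culture, 24 h after chemical dosing; secreted IL-2 quantified by Luminex xMAP multiplex, fitted for signal gain against DMSO baseline.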

[11] = read-out: Basic fibroblast growth factor (bFGF), FGF2 (gene 2247); assay: BSK_MyoF_bFGF: BioMAP Diversity Plus: MyoF Assay for Basic fibroblast growth factor (bFGF) Biomarker Activity (AID 2284246); settings: primary human lung fibroblasts
Outline: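 Human lung fibroblast cultures were dosed and measured 24 h later in 96-well format. bFGF biomarker levels quantified by ELISA, with activity fitted in the positive direction against DMSO.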

[12] = read-out: Collagen IV, COL4A1 (gene 1282); assay: BSK_MyoF_CollagenIV: BioMAP Diversity Plus: MyoF Assay for Collagen IV Biomarker Activity (AID 2284247); settings: primary human lung fibroblasts
Outline: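 Primary human lung fibroblasts (MyoF system) dosed 24 h; Collagen IV measured by ELISA. Activity fitted in positive direction against DMSO; cytotoxicity tracked by SRB total-protein staining in parallel cultures.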

[13] = read-out: Plasminogen activator inhibitor-1 (PAI1), SERPINE1 (gene 5054); assay: BSK_MyoF_PAI1: BioMAP Diversity Plus: MyoF Assay for Plasminogen activator inhibitor-1 (PAI1) Biomarker Activity (AID 2284256); settings: primary human lung fibroblasts
Outline: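 Primary human lung fibroblasts treated with chemical for 24 h; PAI-1 levels quantified by ELISA relative to DMSO. Cytotoxicity was assessed in parallel cultures by SRB total-protein staining (0.1% SRB after 10% TCA fixation, 560 nm).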

Decorin, DCN (gene 1634) = assay: BSK_MyoF_Decorin: BioMAP Diversity Plus: MyoF Assay for Decorin Biomarker Activity (AID 2284265); settings: primary human lung fibroblasts
Outline: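 Human lung fibroblast cultures were dosed for 24 h, and decorin was then measured by ELISA. Parallel cultures were stained with sulforhodamine B for total protein as a cytotoxicity check. Gain of signal was fitted relative to DMSO.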

[14] = BSK_MyoF_SRB: Viability Assessment in the BioMAP Diversity Plus: MyoF Assay (AID 2284267); settings: primary human lung fibroblasts;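 also: total protein by SRB absorbance in parallel cultures as cytotoxicity measure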
Outline: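 Human lung fibroblasts, 24 h after chemical dosing; total protein measured by 0.1% sulforhodamine B staining after 10% TCA fixation, read at 560 nm, fitted relative to DMSO baseline.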

[15] = read-out: Matrix Metallopeptidase 1 (MMP1), MMP1 (gene 4312); assay: BSK_MyoF_MMP1: BioMAP Diversity Plus: MyoF Assay for Matrix Metallopeptidase 1 (MMP1) Biomarker Activity (AID 2284268); settings: primary human lung fibroblasts
Outline: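 Human lung fibroblast primary cells; MMP1 measured by ELISA 24 h after dosing, fitted in the positive direction relative to DMSO. Parallel SRB staining (0.1%, after 10% TCA fixation, 560 nm) assesses overt cytotoxicity.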

[16] = read-out: TIMP metallopeptidase inhibitor 1 (TIMP1), TIMP1 (gene 7076); assay: BSK_MyoF_TIMP1: BioMAP Diversity Plus: MyoF Assay for TIMP metallopeptidase inhibitor 1 (TIMP1) Biomarker Activity (AID 2284269); settings: primary human lung fibroblasts
Outline: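 ELISA read-out of TIMP-1 from primary human lung fibroblast cultures 24 h after compound dosing; gain of signal relative to DMSO vehicle baseline defines activity.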

[17] = biological target: Bile acid receptor (Homo sapiens) (UniProt Q96RI1); assay: OT_FXR_FXRSRC1_1440: Odyssey Thera (OT) 24-hour HEK293T Protein-Complementation Assay for Farnesoid X receptor/SRC-1 Co-activator (AID 2283384; active = hit-call score of the fitted dose curve at least 0.9, where 1 is the maximum)
Outline: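 HEK293T cells, 24 h after chemical dosing. FXR–SRC-1 coactivator interaction read as fluorescence from protein-fragment complementation of a split reporter. Gain of signal fitted against DMSO baseline.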

[18] = CCTE_Deisenroth_AIME_384WELL_CTox_Inactive: Cytotoxicity Assessment (CTOX) in CCTE's 384-well Estrogen Receptor Transactivation Assay without AIME metabolic competence (metabolism negative), Deisenroth Lab (AID 2284039; active = hit-call score of the fitted dose curve at least 0.9, where 1 is the maximum;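 also: cell viability via live-cell protease substrate cleaved to fluorescent probe; cells exposed 24 h to medium preincubated 2 h with alginate-water beads without S9; loss of fluorescence signal means loss of viability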)
Outline: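 Fluorescent protease-substrate viability readout after 24 h exposure of VM7Luc4E2 cells to conditioned medium. Chemicals (0.002–200 uM) first sat 2 h over alginate-water beads, no S9. Data fitted bidirectionally, loss of signal meaning viability loss.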

[19] = biological target: human Phosphodiesterase 10 (PDE10), PDE10A (gene 10846) (UniProt Q9Y233); assay: NVS_ENZ_hPDE10: NovaScreen (NVS) Enzymatic Assay for human Phosphodiesterase 10 (PDE10) (AID 2283195; active = hit-call score of the fitted dose curve at least 0.9, where 1 is the maximum)
Chain of human Phosphodiesterase 10 (PDE10), PDE10A (gene 10846) (Q9Y233 whole entry, looked up): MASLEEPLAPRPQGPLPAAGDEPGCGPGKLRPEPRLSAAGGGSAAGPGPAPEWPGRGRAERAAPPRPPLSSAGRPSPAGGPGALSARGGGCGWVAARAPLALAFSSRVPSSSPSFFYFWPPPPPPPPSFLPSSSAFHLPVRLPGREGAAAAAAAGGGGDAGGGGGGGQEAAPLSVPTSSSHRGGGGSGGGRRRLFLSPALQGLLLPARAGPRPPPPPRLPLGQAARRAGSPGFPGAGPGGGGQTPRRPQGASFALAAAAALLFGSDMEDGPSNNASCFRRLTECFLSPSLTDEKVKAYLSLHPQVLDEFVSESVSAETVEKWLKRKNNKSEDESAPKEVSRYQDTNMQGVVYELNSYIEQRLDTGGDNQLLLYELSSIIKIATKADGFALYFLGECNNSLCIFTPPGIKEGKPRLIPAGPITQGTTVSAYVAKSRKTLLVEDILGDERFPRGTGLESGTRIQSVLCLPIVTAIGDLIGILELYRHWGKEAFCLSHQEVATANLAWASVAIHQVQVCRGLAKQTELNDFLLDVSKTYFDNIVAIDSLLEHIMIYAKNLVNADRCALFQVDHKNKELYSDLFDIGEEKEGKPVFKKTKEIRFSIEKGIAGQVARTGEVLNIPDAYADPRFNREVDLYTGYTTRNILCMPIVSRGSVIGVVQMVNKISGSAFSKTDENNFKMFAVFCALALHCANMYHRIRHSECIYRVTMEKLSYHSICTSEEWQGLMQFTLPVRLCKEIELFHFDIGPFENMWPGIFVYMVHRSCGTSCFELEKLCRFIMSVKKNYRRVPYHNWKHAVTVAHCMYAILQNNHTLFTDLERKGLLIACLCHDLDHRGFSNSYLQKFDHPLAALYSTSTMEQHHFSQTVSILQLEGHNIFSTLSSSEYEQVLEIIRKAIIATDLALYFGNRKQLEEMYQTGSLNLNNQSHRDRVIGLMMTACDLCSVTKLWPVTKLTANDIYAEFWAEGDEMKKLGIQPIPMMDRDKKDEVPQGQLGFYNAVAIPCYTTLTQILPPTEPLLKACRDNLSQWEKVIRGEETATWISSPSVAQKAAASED
Outline: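 Fluorescence/mobility-shift readout of PDE10A enzyme activity, taken 1 h post-dosing. Primary screen in duplicate at 25 uM; actives (e.g. ≥30% inhibition) retested as singleton concentration-response, top concentration 50 uM.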

Measured: AC50

Chain of Tumor necrosis factor (Homo sapiens) (P01375 whole entry, looked up): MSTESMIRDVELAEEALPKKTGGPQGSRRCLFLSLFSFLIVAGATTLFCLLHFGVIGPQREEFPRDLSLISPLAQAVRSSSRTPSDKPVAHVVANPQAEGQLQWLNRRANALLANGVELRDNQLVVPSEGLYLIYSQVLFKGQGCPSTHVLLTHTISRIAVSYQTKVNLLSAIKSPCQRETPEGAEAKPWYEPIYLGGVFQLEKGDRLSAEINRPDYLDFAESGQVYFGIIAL

O=C(OCc1ccccc1)c1ccccc1
inactive: [1]

O=C(C(=O)c1ccccc1)c1ccccc1
inactive: [2] | [3] | [4] | [5] | [6] | [7] | [8] | [9] | [10] | [11] | [13] | Decorin, DCN (gene 1634) | [14] | [15] | [16]
active: [12] 913 nM

O=C(CC(C(=O)OC1CCCCC1)S(=O)(=O)O)OC1CCCCC1 (stereo unspecified)
inactive: [17] | [18]

Cc1cc2nc3c(=O)[nH]c(=O)nc-3n(C[C@H](O)[C@H](O)[C@H](O)CO)c2cc1C
active: [1] 37300 nM | [17] 52700 nM

COC(=O)c1ccccc1
inactive: [19]

CCCCCCCCCCCCCCCCCC[N+](C)(C)C
active: [19] 1710 nM | [2] 2660 nM | [3] 5000 nM | [4] 1360 nM | [5] 2620 nM | [6] 3330 nM | [7] 1350 nM | [8] 2730 nM | [9] 1690 nM | [10] 1810 nM | [11] 3730 nM | [12] 3720 nM | [13] 3360 nM | [14] 3600 nM | [15] 1240 nM | [16] 8130 nM
inactive: Decorin, DCN (gene 1634)

CCCCCCC(O)CCCCCCCCCCC(=O)OC (stereo unspecified)
inactive: [2] | [3] | [4] | [5] | [6] | [7] | [8] | [9] | [10] | [11] | [12] | [13] | Decorin, DCN (gene 1634) | [14] | [15] | [16]

C1=CCC=C1
inactive: [18]
